Experimental data reported in PubChem BioAssay AID1159580 (chemical genetic matrix, 2015).
Hit rate of the full screen: of about 5,500 compounds, about 2,000 (36%) were called active. Another 18% or so got no clear call; they are omitted. Rule as the data show it: active = normalized growth mostly below about 0.91 (no sharp cut-off); inconclusive = no clear call, values can overlap the other calls; inactive = mostly above about 0.92. This is one part of the list.

Test: chemical genetic growth profiling, strain panel (AID 1159580);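 also: tested at 20 µM; growth read once vehicle control cultures reached saturation at 30 °C; 1 = growth at the plate median or of vehicle wells; lower values mean less growth of the strain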
Conditions: growth OD

Measured: normalized growth

C=C[C@@]1(C)CC(=O)[C@@]2(O)[C@](C)(O1)[C@@H](OC(C)=O)[C@@H](O)C1C(C)(C)CC[C@H](O)[C@@]12C (some centres not stated)
inactive: S. cerevisiae deletion strains, locus YJR075W, strain HOC1, hits give low values 0.997 | S. cerevisiae deletion strains, locus YKL009W, strain mrt4, hits give low values 0.964 | S. cerevisiae deletion strains, locus YKL068W, hits give low values 0.992 | S. cerevisiae deletion strains, locus YKL085W, strain MDH1 (second series), hits give low values 0.966 | S. cerevisiae deletion strains, locus YKL085W, strain MDH1, hits give low values 0.966 | S. cerevisiae deletion strains, locus YKL160W, strain elf1, hits give low values 0.963 | S. cerevisiae deletion strains, locus YKL190W, strain CNB1, hits give low values 0.99 | S. cerevisiae deletion strains, locus YKR001C, strain vps1, hits give low values 0.984 | S. cerevisiae deletion strains, locus YKR026C, strain gcn3, hits give low values 0.997 | S. cerevisiae deletion strains, locus YKR091W, strain srl3, hits give low values 0.971 | S. cerevisiae deletion strains, locus YLL001W, strain dnm1, hits give low values 1.02 | S. cerevisiae deletion strains, locus YLL026W, hits give low values 0.964 | S. cerevisiae deletion strains, locus YLL041C, strain sdh2, hits give low values 0.969 | S. cerevisiae deletion strains, locus YLR027C, strain aat2, hits give low values 0.98 | S. cerevisiae deletion strains, locus YLR039C, strain RIC1, hits give low values 0.939 | S. cerevisiae deletion strains, locus YLR058C, strain SHM2, hits give low values 0.982 | S. cerevisiae deletion strains, locus YLR102C, strain apc9, hits give low values 0.974 | S. cerevisiae deletion strains, locus YLR113W, strain HOG1, hits give low values 0.955 | S. cerevisiae deletion strains, locus YLR221C, strain rsa3, hits give low values 1.03 | S. cerevisiae deletion strains, locus YLR258W, strain gsy2, hits give low values 0.965 | S. cerevisiae deletion strains, locus YLR262C, strain YPT6 (second series), hits give low values 0.968 | S. cerevisiae deletion strains, locus YLR262C, strain YPT6, hits give low values 0.894 | S. cerevisiae deletion strains, locus YLR268W, strain sec22, hits give low values 1.07 | S. cerevisiae deletion strains, locus YLR320W, strain mms22, hits give low values 1.01 | S. cerevisiae deletion strains, locus YLR330W, strain CHS5, hits give low values 0.989 | S. cerevisiae deletion strains, locus YLR342W, strain FKS1 (second series), hits give low values 0.987 | S. cerevisiae deletion strains, locus YLR342W, strain FKS1, hits give low values 0.991 | S. cerevisiae deletion strains, locus YLR357W, strain rsc2, hits give low values 0.987 | S. cerevisiae deletion strains, locus YLR370C, strain arc18, hits give low values 0.978 | S. cerevisiae deletion strains, locus YLR371W, strain rom2, hits give low values 0.968 | S. cerevisiae deletion strains, locus YLR384C, strain iki3, hits give low values 0.993 | S. cerevisiae deletion strains, locus YLR418C, strain cdc73, hits give low values 0.99 | S. cerevisiae deletion strains, locus YML016C, strain PPZ1, hits give low values 0.991 | S. cerevisiae deletion strains, locus YML032C, strain rad52, hits give low values 1.01 | S. cerevisiae deletion strains, locus YML120C, strain ndi1, hits give low values 0.989 | S. cerevisiae deletion strains, locus YML124C, strain tub3, hits give low values 0.983 | S. cerevisiae deletion strains, locus YMR058W, strain fet3, hits give low values 0.982 | S. cerevisiae deletion strains, locus YMR078C, strain ctf18, hits give low values 0.985 | S. cerevisiae deletion strains, locus YMR125W, strain sto1, hits give low values 0.974 | S. cerevisiae deletion strains, locus YMR129W, hits give low values 0.965 | S. cerevisiae deletion strains, locus YMR205C, strain PFK2, hits give low values 0.998 | S. cerevisiae deletion strains, locus YMR223W, strain ubp8, hits give low values 0.98 | S. cerevisiae deletion strains, locus YMR231W, strain pep5, hits give low values 0.992 | S. cerevisiae deletion strains, locus YMR263W, strain SAP30, hits give low values 0.992 | S. cerevisiae deletion strains, locus YMR307W, strain GAS1, hits give low values 1 | S. cerevisiae deletion strains, locus YNL067W, strain RPL9B, hits give low values 1.01 | S. cerevisiae deletion strains, locus YNL071W, strain lat1, hits give low values 0.988 | S. cerevisiae deletion strains, locus YNL128W, strain TEP1, hits give low values 0.965 | S. cerevisiae deletion strains, locus YNL153C, strain GIM3, hits give low values 1.01 | S. cerevisiae deletion strains, locus YNL183C, strain NPR1, hits give low values 0.933 | S. cerevisiae deletion strains, locus YNL209W, strain ssb2, hits give low values 0.992 | S. cerevisiae deletion strains, locus YNL233W, strain BNI4, hits give low values 1.01 | S. cerevisiae deletion strains, locus YNL248C, strain rpa49, hits give low values 0.919 | S. cerevisiae deletion strains, locus YNL250W, strain rad50, hits give low values 0.972 | S. cerevisiae deletion strains, locus YNL271C, strain bni1, hits give low values 0.987 | S. cerevisiae deletion strains, locus YNL298W, strain CLA4, hits give low values 0.959 | S. cerevisiae deletion strains, locus YNL307C, strain MCK1, hits give low values 0.996 | S. cerevisiae deletion strains, locus YNL322C, strain KRE1 (second series), hits give low values 0.939 | S. cerevisiae deletion strains, locus YNL322C, strain KRE1, hits give low values 0.994 | S. cerevisiae deletion strains, locus YNR049C, strain mso1, hits give low values 0.959 | S. cerevisiae deletion strains, locus YNR052C, strain pop2, hits give low values 0.984 | S. cerevisiae deletion strains, locus YOL006C, strain TOP1, hits give low values 0.997 | S. cerevisiae deletion strains, locus YOL012C, strain htz1 1.15 | S. cerevisiae deletion strains, locus YOL147C, strain pex11, hits give low values 0.999 | S. cerevisiae deletion strains, locus YOR001W, strain rrp6, hits give low values 1.03 | S. cerevisiae deletion strains, locus YOR061W, strain CKA2, hits give low values 0.972 | S. cerevisiae deletion strains, locus YOR069W, strain VPS5, hits give low values 0.993 | S. cerevisiae deletion strains, locus YOR070C, strain gyp1, hits give low values 0.986 | S. cerevisiae deletion strains, locus YOR080W, strain dia2, hits give low values 0.973 | S. cerevisiae deletion strains, locus YOR083W, strain WHI5, hits give low values 0.92 | S. cerevisiae deletion strains, locus YOR106W, strain vam3, hits give low values 0.919 | S. cerevisiae deletion strains, locus YOR136W, strain idh2, hits give low values 0.978 | S. cerevisiae deletion strains, locus YOR144C, strain elg1, hits give low values 0.991 | S. cerevisiae deletion strains, locus YOR184W, strain ser1, hits give low values 0.978 | S. cerevisiae deletion strains, locus YOR231W, strain MKK1, hits give low values 0.966 | S. cerevisiae deletion strains, locus YOR265W, strain rbl2, hits give low values 0.988 | S. cerevisiae deletion strains, locus YOR270C, strain vph1, hits give low values 0.94 | S. cerevisiae deletion strains, locus YOR290C, strain snf2, hits give low values 0.955 | S. cerevisiae deletion strains, locus YOR316C, strain cot1, hits give low values 0.984 | S. cerevisiae deletion strains, locus YPL051W, strain arl3, hits give low values 0.97 | S. cerevisiae deletion strains, locus YPL055C, strain LGE1, hits give low values 0.998 | S. cerevisiae deletion strains, locus YPL078C, strain atp4, hits give low values 0.955 | S. cerevisiae deletion strains, locus YPL106C, strain sse1, hits give low values 0.955 | S. cerevisiae deletion strains, locus YPL240C, strain hsp82, hits give low values 0.987 | S. cerevisiae deletion strains, locus YPL241C, strain CIN2, hits give low values 0.989 | S. cerevisiae deletion strains, locus YPL256C, strain CLN2, hits give low values 0.973 | S. cerevisiae deletion strains, locus YPR119W, strain clb2, hits give low values 0.978 | S. cerevisiae deletion strains, locus YPR141C, strain kar3, hits give low values 0.975 | S. cerevisiae deletion strains, locus YPR163C, strain tif3, hits give low values 0.993 | S. cerevisiae deletion strains, locus YPR167C, strain met16, hits give low values 0.986 | S. cerevisiae deletion strains, strain wtn01, hits give low values 0.997 | S. cerevisiae strains, strain wild type, hits give low values 0.984
